In PubChem BioAssay (NCI):
Compounds without any hit were thinned out: in the full panel of roughly 83,000, 20% have a hit.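 Interpretation: 100, growth as untreated; towards 0, rising growth inhibition; 0, no net growth; 0 to -100, cell death. Compounds scoring below 10 were considered active.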 Unmarked numbers belong to inactive results. Activity calls are given as the source filed them.

Assays:
Assay in all cases: NCI-60 one-dose screen, 48 h (100 = growth as untreated, 0 = no growth, -100 = all killed)
Conditions in all cases: 10 µM unless noted
DU-145 prostate = test system: DU-145 prostate
K-562 leukemia = test system: K-562 leukemia
MALME-3M melanoma = test system: MALME-3M melanoma
MDA-MB-231 breast = test system: MDA-MB-231 breast
RXF 393 renal = test system: RXF 393 renal
SF-268 CNS = test system: SF-268 CNS
SF-295 CNS = test system: SF-295 CNS
SF-539 CNS = test system: SF-539 CNS
UACC-257 melanoma = test system: UACC-257 melanoma
M14 melanoma = test system: M14 melanoma
HCT-15 colon = test system: HCT-15 colon
HT29 colon = test system: HT29 colon
SNB-75 CNS = test system: SNB-75 CNS
SNB-19 CNS = test system: SNB-19 CNS
U251 CNS = test system: U251 CNS
PC-3 prostate = test system: PC-3 prostate
SK-MEL-5 melanoma = test system: SK-MEL-5 melanoma
UACC-62 melanoma = test system: UACC-62 melanoma
LOX IMVI melanoma = test system: LOX IMVI melanoma
SK-MEL-28 melanoma = test system: SK-MEL-28 melanoma

| SMILES | growth (DU-145 prostate) | growth (K-562 leukemia) | growth (MALME-3M melanoma) | growth (MDA-MB-231 breast) | growth (RXF 393 renal) | growth (SF-268 CNS) | growth (SF-295 CNS) | growth (SF-539 CNS) | growth (UACC-257 melanoma) | growth (M14 melanoma) | growth (HCT-15 colon) | growth (HT29 colon) | growth (SNB-75 CNS) | growth (SNB-19 CNS) | growth (U251 CNS) | growth (PC-3 prostate) | growth (SK-MEL-5 melanoma) | growth (UACC-62 melanoma) | growth (LOX IMVI melanoma) | growth (SK-MEL-28 melanoma) |
| --- | --- | --- | --- | --- | --- | --- | --- | --- | --- | --- | --- | --- | --- | --- | --- | --- | --- | --- | --- | --- |
| O=CN1N=C(c2cccc(Nc3ccncc3)c2)CC1c1ccc2c(c1)OCO2 (stereo not given) | 104% | 64.7% | 86.7% | 103% | 100% | 91.9% | 91.9% | 95.3% | 80.1% | 96.4% | 95.7% | 69.8% | 88.4% | 99.7% | 94.8% | 84.9% | 91.8% | 99.6% | 95.3% | 97.7% |
| CN(Cc1ccccc1)c1nc(Cl)c(C2CC(c3ccc(Cl)cc3)=NN2c2cc(Cl)cc(Cl)c2)s1 (stereo not given) | 109% | 87% | 97.3% | 110% | 104% | 100% | 95.3% | 106% | 110% | 96.1% | 98.8% | 92.9% | 90.4% | 108% | 109% | 92.5% | 107% | 98.1% | 97.8% | 112% |
| CCOC(=O)c1cnc2sc(-c3ccc(OC)cc3)nc2c1Cl | 96.3% | 107% | 76.3% | 101% | 101% | 103% | 105% | 104% | 101% | 79.1% | 92.9% | 116% | 94.7% | 104% | 103% | 104% | 84.2% | 88.7% | 86.8% | 99% |
| CC(C)(C#N)c1cc(C(=O)Nc2cc(Nc3ncccc3-c3ncnc4nc[nH]c34)ccc2F)cc(C(F)(F)F)c1 | 66% | 5.56% (active) | 2.06% (active) | 18.3% | 91.7% | 66.2% | 74.5% | 32.1% | 12% | 6.18% (active) | 54% | 20.7% | 37% | 71.2% | 59.7% | 63.9% | 24.4% | 3.16% (active) | -9.46% (active) | 10.4% |
| Cc1ccc2c(c1)CC(O)CC1C(=O)N(CCO)CC(=O)N21 (stereo not given) | 111% | 101% | 100% | 92.4% | 90.5% | 99.7% | 101% | 102% | 81.1% | 103% | 106% | 96.1% | 83% | 102% | 95.4% | 96.8% | 104% | 97.3% | 96.2% | 102% |
| CCN1C(=O)N(CC)C2C1NN=c1s/c(=C\c3ccc([N+](=O)[O-])cc3)c(=O)n12 (stereo not given) | 19.9% | 9.56% (active) | 45.7% | 18.5% | 2.89% (active) | 71.5% | 13.2% | -7.87% (active) | 31.1% | 12% | 16.3% | 5.2% (active) | 0.315% (active) | 31.6% | 20.8% | 32.6% | 27.6% | 27.7% | 36.8% | 64.1% |
| CCc1ccc(Cc2cnc(NC(=O)c3cc(C)oc3C)s2)cc1 | 60.2% | 14.6% | 56% | 57.8% | 15.4% | 48.6% | 31.8% | 31.2% | 52.1% | 21.4% | 24.3% | 10.8% | -4.36% (active) | 37.1% | 33.3% | 37.7% | 36.8% | 25.3% | 41.3% | 59.5% |
| O=C1c2c(c3c4cc(F)ccc4oc3c3[nH]c4ccccc4c23)C(=O)N1O | 31.8% | 26.1% | 28% | 57.6% | 39.9% | 38.7% | 55.7% | 2.46% (active) | 75.9% | 28.6% | 33.2% | 31.4% | 10.3% | 26.7% | 24.5% | 32.3% | -30% (active) | 3.37% (active) | -25.3% (active) | 29% |
| CC(Cc1cccc2ccccc12)C(N)=O (stereo not given) | 110% | 104% | 111% | 100% | 113% | 106% | 100% | 96.6% | 104% | 108% | 101% | 101% | 98.6% | 104% | 105% | 93.8% | 101% | 98.8% | 101% | 108% |
| CC(=O)/C(Br)=C/c1ccc(Br)o1 | 68.5% | 4.61% (active) | 61.4% | 95.7% | -13.5% (active) | 75% | 73.7% | 94% | 102% | 64.9% | 65.8% | 62.4% | 92.6% | 87.8% | 80.4% | 80.8% | -0.755% (active) | 85.9% | 38.7% | 60.8% |
| CC(C)(C)[C@H](OCc1cn([C@H]2C[C@@H](O)[C@@H](CO)O2)c(=O)[nH]c1=O)c1ccc(C#Cc2ccccc2)cc1[N+](=O)[O-] | 86.4% | 60.5% | 84% | 91.7% | 47.2% | 81.5% | 82% | 97.1% | 83.5% | 45.1% | 69.8% | 62.3% | 67% | 82.4% | 68.9% | 19.3% | 75.4% | 66.9% | 84.7% | 101% |
| Cc1c(CC(=O)Nc2ccccc2)nnn1-c1ccccc1 | 115% | 101% | 106% | 118% | 120% | 104% | 109% | 100% | 104% | 108% | 101% | 111% | 104% | 102% | 102% | 104% | 101% | 97.7% | 97.7% | 112% |
| COc1ccc(-c2csc(NC(=O)CSc3nc(C)cc(=O)[nH]3)n2)cc1 | 106% | 104% | 110% | 91.7% | 128% | 96.4% | 99.3% | 101% | 101% | 107% | 102% | 107% | 95.9% | 89.3% | 102% | 94.9% | 96.7% | 87.7% | 96.3% | 106% |
| O=C(COc1ccc(/C=C2\Oc3ccccc3C2=O)cc1)Nc1nccs1 | 109% | 70.1% | 98.1% | 76.6% | 95.5% | 75.1% | 116% | 99.9% | 113% | 105% | 104% | 107% | 51.3% | 102% | 90.9% | 78.7% | 105% | 90.6% | 85.1% | 129% |
| Cc1nc2ccccc2c(/C=C/c2ccc(Br)cc2)c1C(=O)/C=C/c1ccccc1 | -3.75% (active) | 7.54% (active) | -28.4% (active) | 11.9% | -71.3% (active) | 51.9% | 4.22% (active) | -62.7% (active) | -4.07% (active) | 6.49% (active) | -27.3% (active) | -15.1% (active) | 51.3% | -11.6% (active) | -81.9% (active) | 19.7% | 6.82% (active) | -5.46% (active) | -89.6% (active) | 3.46% (active) |
